# Test results published in publication PMC5540273 (PLoS ONE, 2017).
# Where two headings read alike, the source gives them in different places.
# Experiments:
# [1] = test system: PRKD3; details: concentration: 1 μM, replicates: in singlicate; n = 1
# [2] = test system: PRKG1; details: n = 1
# [3] = test system: PRKG2; details: concentration: 1 μM, replicates: in singlicate; n = 1
# [4] = test system: T1, PRKR; details: concentration: 1 μM, replicates: in singlicate; n = 1
# T1 construct: gene EIF2AK2
# [5] = test system: PRKX; details: n = 1
# [6] = test system: PRP4; details: concentration: 1 μM, replicates: in singlicate; n = 1
# [7] = test system: T2, PYK2; details: concentration: 1 μM, replicates: in singlicate; n = 1
# T2 construct: gene PTK2B
# [8] = test system: QSK; details: concentration: 1 μM, replicates: in singlicate; n = 1
# [9] = test system: RAF1; details: concentration: 1 μM, replicates: in singlicate; n = 1
# [10] = test system: RET; details: concentration: 1 μM, replicates: in singlicate; n = 1
# [11] = test system: RIOK1; details: concentration: 1 μM, replicates: in singlicate; n = 1
# [12] = test system: RIOK2; details: concentration: 1 μM, replicates: in singlicate; n = 1
# [13] = test system: RIOK3; details: concentration: 1 μM, replicates: in singlicate; n = 1
# [14] = test system: RIPK1; details: concentration: 1 μM, replicates: in singlicate; n = 1
# [15] = test system: RIPK2; details: concentration: 1 μM, replicates: in singlicate; n = 1
# [16] = test system: RIPK4; details: concentration: 1 μM, replicates: in singlicate; n = 1
# [17] = test system: RIPK5; details: concentration: 1 μM, replicates: in singlicate; n = 1
# [18] = test system: ROCK1; details: concentration: 1 μM, replicates: in singlicate; n = 1
# [19] = test system: ROCK2; details: n = 1
# [20] = test system: ROS1; details: concentration: 1 μM, replicates: in singlicate; n = 1
# [21] = concentration: 1 μM, replicates: in singlicate
# 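Further: KINOMEscan kinase panel screen.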
compound,measurement,setting,value
COC(=O)Nc1nc2ccc(Oc3ccc(NC(=O)Nc4cc(C(F)(F)F)ccc4F)cc3)cc2n1C.Cl [GW692089],%Inh,[1],5%
same,%Inh,[2]; [21],14%
same,%Inh,[3],5%
same,%Inh,[4],0%
same,%Inh,[5]; [21],0%
same,%Inh,[6],58%
same,%Inh,[7],0%
same,%Inh,[8],0%
same,%Inh,[9],85%
same,%Inh,[10],99.5%
same,%Inh,[11],0%
same,%Inh,[12],0%
same,%Inh,[13],0%
same,%Inh,[14],39%
same,%Inh,[15],29%
same,%Inh,[16],0%
same,%Inh,[17],0%
same,%Inh,[18],34%
same,%Inh,[19]; [21],39%
same,%Inh,[20],28%
COC(=O)Nc1nc2cc(Oc3ccc(NC(=O)Nc4cc(C(F)(F)F)ccc4F)cn3)ccc2[nH]1.Cl.Cl [GW681170],%Inh,[1],13%
same,%Inh,[2]; [21],9%
same,%Inh,[3],22%
same,%Inh,[4],0%
same,%Inh,[5]; [21],0%
same,%Inh,[6],22%
same,%Inh,[7],16%
same,%Inh,[8],0%
same,%Inh,[9],90.3%
same,%Inh,[10],99.9%
same,%Inh,[11],0%
same,%Inh,[12],0%
same,%Inh,[13],14%
same,%Inh,[14],41%
same,%Inh,[15],58%
same,%Inh,[16],0%
same,%Inh,[17],0%
same,%Inh,[18],51%
same,%Inh,[19]; [21],46%
same,%Inh,[20],27%
Cl.c1ccc(-c2ccc3c(Nc4ccc5[nH]ccc5c4)ccnc3c2)nc1 [GW440138],%Inh,[1],5%
same,%Inh,[2]; [21],0%
same,%Inh,[3],0%
same,%Inh,[4],0%
same,%Inh,[5]; [21],3%
same,%Inh,[6],77%
same,%Inh,[7],0%
same,%Inh,[8],0%
same,%Inh,[9],40%
same,%Inh,[10],96.9%
same,%Inh,[11],4%
same,%Inh,[12],0%
same,%Inh,[13],0%
same,%Inh,[14],0%
same,%Inh,[15],78%
same,%Inh,[16],19%
same,%Inh,[17],0%
same,%Inh,[18],23%
same,%Inh,[19]; [21],43%
same,%Inh,[20],0%
Cn1cc(-c2ccc3c(c2)CCN3C(=O)Cc2cccc(F)c2)c2c(N)ncnc21 [GSK2603358],%Inh,[1],2%
same,%Inh,[2]; [21],0%
same,%Inh,[3],4%
same,%Inh,[4],1%
same,%Inh,[5]; [21],14%
same,%Inh,[6],44%
same,%Inh,[7],0%
same,%Inh,[8],8%
same,%Inh,[9],9%
same,%Inh,[10],47%
same,%Inh,[11],7%
same,%Inh,[12],0%
same,%Inh,[13],0%
same,%Inh,[14],99.7%
same,%Inh,[15],34%
same,%Inh,[16],5%
same,%Inh,[17],62%
same,%Inh,[18],9%
same,%Inh,[19]; [21],64%
same,%Inh,[20],21%
CCS(=O)(=O)c1ccc(OC)c(Nc2nccc(-c3c(-c4cccc(NC(=O)c5c(F)cccc5F)c4)nn4ncccc34)n2)c1 [GSK326180],%Inh,[1],12%
same,%Inh,[2]; [21],6%
same,%Inh,[3],3%
same,%Inh,[4],0%
same,%Inh,[5]; [21],18%
same,%Inh,[6],20%
same,%Inh,[7],12%
same,%Inh,[8],7%
same,%Inh,[9],93.2%
same,%Inh,[10],20%
same,%Inh,[11],30%
same,%Inh,[12],0%
same,%Inh,[13],56%
same,%Inh,[14],0%
same,%Inh,[15],83%
same,%Inh,[16],27%
same,%Inh,[17],10%
same,%Inh,[18],2%
same,%Inh,[19]; [21],18%
same,%Inh,[20],0%
CCn1c(-c2nonc2N)nc2c(C#CC(C)(C)O)ncc(OCCCCN)c21.O=C(O)C(F)(F)F.O=C(O)C(F)(F)F [GSK507274],%Inh,[1],0%
same,%Inh,[2]; 1 µM,64%
same,%Inh,[3],96%
same,%Inh,[4],0%
same,%Inh,[5]; 1 µM,94.1%
same,%Inh,[6],2%
same,%Inh,[7],0%
same,%Inh,[8],5%
same,%Inh,[9],13%
same,%Inh,[10],1%
same,%Inh,[11],16%
same,%Inh,[12],0%
same,%Inh,[13],0%
same,%Inh,[14],0%
same,%Inh,[15],18%
same,%Inh,[16],0%
same,%Inh,[17],4%
same,%Inh,[18],97.2%
same,%Inh,[19]; 1 µM,95.3%
same,%Inh,[20],0%
O=C(NC1CCN(c2ccnc(Nc3ccc(F)cc3)n2)C1)c1cc2ccccc2s1 (stereo not drawn) [GSK1379716],%Inh,[1],9%
same,%Inh,[2]; [21],7%
same,%Inh,[3],0%
same,%Inh,[4],0%
same,%Inh,[5]; [21],4%
same,%Inh,[6],45%
same,%Inh,[7],15%
same,%Inh,[8],10%
same,%Inh,[9],17%
same,%Inh,[10],10%
same,%Inh,[11],27%
same,%Inh,[12],0%
same,%Inh,[13],33%
same,%Inh,[14],0%
same,%Inh,[15],9%
same,%Inh,[16],3%
same,%Inh,[17],13%
same,%Inh,[18],39%
same,%Inh,[19]; [21],29%
same,%Inh,[20],36%
CCCCc1nn2ncccc2c1-c1ccnc(Nc2ccc(N3CCN(C)CC3)cc2)n1 [GW684941],%Inh,[1],86%
same,%Inh,[2]; [21],0%
same,%Inh,[3],4%
same,%Inh,[4],0%
same,%Inh,[5]; [21],31%
same,%Inh,[6],36%
same,%Inh,[7],40%
same,%Inh,[8],43%
same,%Inh,[9],0%
same,%Inh,[10],99.5%
same,%Inh,[11],52%
same,%Inh,[12],44%
same,%Inh,[13],49%
same,%Inh,[14],22%
same,%Inh,[15],74%
same,%Inh,[16],29%
same,%Inh,[17],56%
same,%Inh,[18],32%
same,%Inh,[19]; [21],30%
same,%Inh,[20],71%
Cc1ccc(C)c(NC(=O)NC2CCN(c3ccnc(Nc4ccc(F)cc4)n3)C2)c1 (stereo not drawn) [GSK1379720],%Inh,[1],0%
same,%Inh,[2]; [21],0%
same,%Inh,[3],0%
same,%Inh,[4],0%
same,%Inh,[5]; [21],4%
same,%Inh,[6],51%
same,%Inh,[7],19%
same,%Inh,[8],13%
same,%Inh,[9],14%
same,%Inh,[10],0%
same,%Inh,[11],23%
same,%Inh,[12],0%
same,%Inh,[13],0%
same,%Inh,[14],0%
same,%Inh,[15],0%
same,%Inh,[16],6%
same,%Inh,[17],0%
same,%Inh,[18],0%
same,%Inh,[19]; [21],29%
same,%Inh,[20],0%
